Screens deposited in PubChem by several laboratories.
TRPM1 prom inh: inhibitors of MITF-driven TRPM1 promoter in melanoma cells; SK-MEL-5 TRPM1 promoter luciferase, 24 h; inhibition, % at 12.5 µM; actives 0.83% (n = 330,000);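 active = mean inhibition across replicates of 60% or more, whatever share of single replicates reaches that level; inconclusive = some that reach 60%, reason not given; inactive = mean inhibition across replicates below 60%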
Shn3 inh set2: inhibitors of Schnurri-3 3'UTR reporter in osteoblasts. actives 0.52% (n = 360,000). inhibition, % at 12.5 µM. Clone20 osteoblast Shn3 3'UTR firefly luciferase, 24 h;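 active = mean inhibition of at least 75% with every replicate also reaching 75%; inconclusive = mean inhibition at least 75% but some replicate below; inactive = mean inhibition below 75%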
CF NFkB inh: cystic fibrosis NF-kB activation inhibition; KKLEB NF-kB-GFP reporter, PAF-induced, GFP fluorescence overnight; inhibition, % at 5 µM; actives 0.86% (n = 360,000); AID 588850;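 active = at least 50% inhibition at 5 µM, scaled per plate between neutral and stimulator controls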;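 note: PAF is a Pseudomonas aeruginosa culture filtrate used as stimulus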
HIF-2a inh: blocks HIF-2a reporter activity | inhibition, % at 18.8 µM | actives 0.72% (n = 360,000) | 786-0 RCC cells HIF-2a reporter, luciferase luminescence, overnight;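 active = inhibition of the luminescence signal of 40% or more relative to plate controls, in a single-dose primary screen at 18.75 µM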
Peg3 promoter: Peg3 promoter activity inhibition; HeLa PEG-Prom luciferase reporter, luminescence, overnight; inhibition, % at 20 µM; actives 1.7% (n = 360,000); AID 588405;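 active = inhibition of at least 50% at 20 µM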
KKLEB cytotox: CF airway cell cytotoxicity counter-screen; KKLEB CF airway cells viability, ATPlite luminescence, overnight; hits give low values; cells stimulated with P. aeruginosa culture filtrate; activity change (cytotoxicity), % at 5 µM; actives 0.36% (n = 360,000); AID 602141;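 active = corrected activity change at or below -50% at 5 µM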
A number is an active result; n = inactive; u = inconclusive; x = no result shown. The list is not random: actives were taken first. Their share in the collection is about 2.8%.

SMILES	TRPM1 prom inh	Shn3 inh set2	CF NFkB inh	HIF-2a inh	Peg3 promoter	KKLEB cytotox
COc1ccc(C(=O)NC(=C(Cl)Cl)S(=O)(=O)c2ccc(C)cc2)cc1	n	n	n	n	n	n
O=C1NC[C@@H](CCCCN2C[C@H](Cc3ccc(O)cc3)N(CCC3CCCCC3)C(=O)C2=O)N(Cc2ccccc2)C1=O	x	x	x	n	x	x
COc1ccc(CNCCc2ccc(Cl)cc2)cc1OCc1ccccc1	n	n	n	n	77.8	n
CC(=O)N1CCN(c2ccc(NC(=O)c3ccc(Br)o3)cc2Cl)CC1	n	x	n	n	n	n
Nn1cnc2c(c1=O)C1(CCCCC1)Cc1ccccc1-2	n	n	n	n	n	n
Cc1nnc(NC(=O)CCS(=O)(=O)c2ccccc2)s1	n	n	n	n	n	n
C#Cc1ccc([C@@H]2C=C(C(=O)N3CCN(Cc4ccccc4)CC3)O[C@H](OCCCCO)C2)cc1	n	92.6	n	n	n	n
N#CC(=C1C=C(Br)C(=NO)C=C1Cl)c1cccc2ccccc12	x	n	51	n	n	n
CC(OC(=O)c1ccc(Cl)c([N+](=O)[O-])c1)C(=O)N1CCN(Cc2ccccc2)CC1 (stereo not given)	n	n	n	n	78.3	n
Cc1ccc(Oc2cc(-n3nc(C)cc3C)ncn2)cc1	n	n	n	n	n	n
CCCCCOc1ccc(CSC(=N)N)cc1[N+](=O)[O-]	n	n	n	n	106.5	n
COc1ccc(C)cc1NC(=O)NC1CCCc2ccccc21 (stereo not given)	n	n	n	n	55	n
CCOC(=O)c1c2c(n(-c3ccc(OC)cc3)c1C)C(=O)C(=O)c1ccccc1-2	94	97	82	83	102	-91
Cc1c(CCOC(=O)CC23CC4CC(CC(C)(C4)C2)C3)sc[n+]1CC(=O)c1ccccc1	84	n	n	n	84	n
CCn1c(N)cc(=O)[nH]c1=S	n	n	n	n	n	n
O=C1CC2CC1C(C(=O)O)C2C(=O)O (stereo not given)	n	n	n	n	n	n
COc1ccc(-n2ncc3c(N4CCCCC4)ncnc32)cc1	84	n	n	81	81	-82
COc1ccccc1NC(=O)Nc1nc(C(N)Cc2ccc(C(F)(F)F)cc2)cs1 (stereo not given)	x	81.9	n	n	96.2	n
COc1ccc(S(=O)(=O)N2CCOCC2)cc1NC(=O)C1CC1	n	n	n	n	n	n
COc1ccccc1CNS(=O)(=O)c1cc2c3c(c1)C(C)C(=O)N3CCC2 (stereo not given)	n	n	n	n	n	n
CN(Cc1ccccc1)CC(O)COc1ccc(CNCc2ccc(Cl)s2)cc1 (stereo not given)	n	n	n	n	54	n
Cc1ccc(C2=NOC(=O)/C2=C\c2ccc(C)o2)cc1	n	n	n	42	n	n
Cc1ccc2c(c1)S/C(=C/c1ccc[n+](C)c1)N2CCO	n	n	n	n	n	n
Cc1ccc(S(=O)(=O)Nc2ccccc2-c2nc3ccccc3[nH]c2=O)cc1	n	n	n	n	n	n
CC(C)n1cc(/C=C/c2cc[n+](C)cc2)c2ccccc21	63.3	n	n	n	n	n
SMILES	TRPM1 prom inh	Shn3 inh set2	CF NFkB inh	HIF-2a inh	Peg3 promoter	KKLEB cytotox
O=C(CCCc1ccccc1)NCCc1ccc(F)cc1	n	n	n	n	n	n
CCOc1ccc(C(=O)Nc2cc(-c3nc4ccccc4[nH]3)ccc2C)cc1[N+](=O)[O-]	n	n	n	n	n	n
Cc1ccccc1OCC(=O)NNC(=O)c1cc(S(=O)(=O)N2CCOCC2)ccc1N1CCCC1	n	n	n	n	n	n
Cc1ccc(NC(=O)CSc2nc3ccccc3c3nc(CCn4cncc4C)nn23)c(C)c1	n	n	n	n	95.6	n
Cc1ccccc1NC(=O)C(Cl)=C(Cl)Cl	n	n	n	n	55.0	n
COc1ccc(-c2nn(-c3ccccc3)cc2/C=N/NC(=O)c2ccc(Br)o2)cc1	63	n	n	n	90	n
NS(=O)(=O)c1ccc(NC(NC(=O)c2cccnc2)C(Cl)(Cl)Cl)cc1 (stereo not given)	n	n	n	n	n	n
